# Reference: publication PMC8384837, “Expanding the binding specificity for RNA recognition by a PUF domain”
# Key:
# Assay in all cases: yeast three-hybrid, YBZ-1, SC-Leu-His + 0.5 mM 3-AT, 4 days
# Details in all cases: tags: N-Gal4 AD-HA kept; label: inside an RPR1-promoter hybrid RNA with tandem MS2 sites; ssRNA
# PUM1 PUF domain R4-SQR = PUM1 PUF domain R4-SQR (Homo sapiens, UniProt Q14671 828-1176, N971S;H972Q;Q975R)
# Summary of the method: (§1)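 Sequencing with Illumina followed PCR amplification of the repeat regions from transformants grown four days on SC-Leu (input) or SC-Leu-His + 0.5 mM 3-AT (selection). The transformants were strain YBZ-1 with a LexA–MS2 coat fusion and a HIS3 reporter, carrying Pumilio-1 PUF domain libraries and matching RNA elements. The interaction score is the log change in variant frequency from input to selection, computed in log2 with a pseudocount of 1 for absent variants.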
# PUM1 PUF domain R4-WGA = PUM1 PUF domain R4-WGA (Homo sapiens, UniProt Q14671 828-1176, N971W;H972G;Q975A)
# Summary of the method: as §1
# PUM1 PUF domain R4-KGY = PUM1 PUF domain R4-KGY (Homo sapiens, UniProt Q14671 828-1176, N971K;H972G;Q975Y)
# Summary of the method: as §1
# PUM1 PUF domain R5-GRK = PUM1 PUF domain R5-GRK (Homo sapiens, UniProt Q14671 828-1176, C1007G;Q1011K)
# Summary of the method: as §1
# PUM1 PUF domain R8-RFE = PUM1 PUF domain R8-RFE (Homo sapiens, UniProt Q14671 828-1176, N1122R;Y1123F;Q1126E)
# Summary of the method: as §1
# PUM1 PUF domain R8-NWE = PUM1 PUF domain R8-NWE (Homo sapiens, UniProt Q14671 828-1176, Y1123W;Q1126E)
# Summary of the method: as §1
# PUM1 PUF domain R4-VRT = PUM1 PUF domain R4-VRT (Homo sapiens, UniProt Q14671 828-1176, N971V;H972R;Q975T)
# Summary of the method: as §1
# PUM1 PUF domain R3-VRV = PUM1 PUF domain R3-VRV (Homo sapiens, UniProt Q14671 828-1176, C935V;Q939V)
# Summary of the method: as §1
# PUM1 PUF domain R3-WAR = PUM1 PUF domain R3-WAR (Homo sapiens, UniProt Q14671 828-1176, C935W;R936A;Q939R)
# Summary of the method: as §1
# PUM1 PUF domain R3-YCD = PUM1 PUF domain R3-YCD (Homo sapiens, UniProt Q14671 828-1176, C935Y;R936C;Q939D)
# Summary of the method: as §1
# PUM1 PUF domain R3-LSN = PUM1 PUF domain R3-LSN (Homo sapiens, UniProt Q14671 828-1176, C935L;R936S;Q939N)
# Summary of the method: as §1
# PUM1 PUF domain R7-GND = PUM1 PUF domain R7-GND (Homo sapiens, UniProt Q14671 828-1176, S1079G;E1083D)
# Summary of the method: as §1
# PUM1 PUF domain R7-RSL = PUM1 PUF domain R7-RSL (Homo sapiens, UniProt Q14671 828-1176, S1079R;N1080S;E1083L)
# Summary of the method: as §1
# PUM1 PUF domain R1-SGE = PUM1 PUF domain R1-SGE (Homo sapiens, UniProt Q14671 828-1176, R864G;Q867E)
# Summary of the method: as §1
# PUM1 PUF domain R1-KTE = PUM1 PUF domain R1-KTE (Homo sapiens, UniProt Q14671 828-1176, S863K;R864T;Q867E)
# Summary of the method: as §1
# PUM1 PUF domain R8-RYF = PUM1 PUF domain R8-RYF (Homo sapiens, UniProt Q14671 828-1176, N1122R;Q1126F)
# Summary of the method: as §1
# PUM1 PUF domain R5-RYI = PUM1 PUF domain R5-RYI (Homo sapiens, UniProt Q14671 828-1176, C1007R;R1008Y;Q1011I)
# Summary of the method: as §1
# PUM1 PUF domain R5-RGT = PUM1 PUF domain R5-RGT (Homo sapiens, UniProt Q14671 828-1176, C1007R;R1008G;Q1011T)
# Summary of the method: as §1
# PUM1 PUF domain R3-YYA = PUM1 PUF domain R3-YYA (Homo sapiens, UniProt Q14671 828-1176, C935Y;R936Y;Q939A)
# Summary of the method: as §1
# PUM1 PUF domain R3-RAQ = PUM1 PUF domain R3-RAQ (Homo sapiens, UniProt Q14671 828-1176, C935R;R936A)
# Summary of the method: as §1
# PUM1 PUF domain R5-GRK, sequence (Q14671 828-1176 C1007G/Q1011K): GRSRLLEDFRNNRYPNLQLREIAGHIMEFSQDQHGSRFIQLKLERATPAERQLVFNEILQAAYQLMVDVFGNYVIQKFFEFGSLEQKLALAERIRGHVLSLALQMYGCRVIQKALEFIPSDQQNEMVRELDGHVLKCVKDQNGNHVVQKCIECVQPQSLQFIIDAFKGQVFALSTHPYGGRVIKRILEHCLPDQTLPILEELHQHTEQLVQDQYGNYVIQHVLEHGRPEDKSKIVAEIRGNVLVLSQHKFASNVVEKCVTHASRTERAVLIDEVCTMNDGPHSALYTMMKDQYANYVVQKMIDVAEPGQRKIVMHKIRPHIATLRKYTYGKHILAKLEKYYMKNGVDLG
# PUM1 PUF domain R1-SGE, sequence (Q14671 828-1176 R864G/Q867E): as the sequence (Q14671 828-1176 C1007G/Q1011K) above, with R37G, Q40E, G180C, K184Q counted along it
# PUM1 PUF domain R7-RSL, sequence (Q14671 828-1176 S1079R/N1080S/E1083L): as the sequence (Q14671 828-1176 C1007G/Q1011K) above, with G180C, K184Q, S252R, N253S, E256L counted along it
# PUM1 PUF domain R8-NWE, sequence (Q14671 828-1176 Y1123W/Q1126E): as the sequence (Q14671 828-1176 C1007G/Q1011K) above, with G180C, K184Q, Y296W, Q299E counted along it
# PUM1 PUF domain R8-RFE, sequence (Q14671 828-1176 N1122R/Y1123F/Q1126E): as the sequence (Q14671 828-1176 C1007G/Q1011K) above, with G180C, K184Q, N295R, Y296F, Q299E counted along it
# PUM1 PUF domain R3-LSN, sequence (Q14671 828-1176 C935L/R936S/Q939N): as the sequence (Q14671 828-1176 C1007G/Q1011K) above, with C108L, R109S, Q112N, G180C, K184Q counted along it
# PUM1 PUF domain R4-WGA, sequence (Q14671 828-1176 N971W/H972G/Q975A): as the sequence (Q14671 828-1176 C1007G/Q1011K) above, with N144W, H145G, Q148A, G180C, K184Q counted along it
# PUM1 PUF domain R3-WAR, sequence (Q14671 828-1176 C935W/R936A/Q939R): as the sequence (Q14671 828-1176 C1007G/Q1011K) above, with C108W, R109A, Q112R, G180C, K184Q counted along it
# PUM1 PUF domain R1-KTE, sequence (Q14671 828-1176 S863K/R864T/Q867E): as the sequence (Q14671 828-1176 C1007G/Q1011K) above, with S36K, R37T, Q40E, G180C, K184Q counted along it
# PUM1 PUF domain R4-KGY, sequence (Q14671 828-1176 N971K/H972G/Q975Y): as the sequence (Q14671 828-1176 C1007G/Q1011K) above, with N144K, H145G, Q148Y, G180C, K184Q counted along it
# PUM1 PUF domain R4-SQR, sequence (Q14671 828-1176 N971S/H972Q/Q975R): as the sequence (Q14671 828-1176 C1007G/Q1011K) above, with N144S, H145Q, Q148R, G180C, K184Q counted along it
# PUM1 PUF domain R5-RYI, sequence (Q14671 828-1176 C1007R/R1008Y/Q1011I): as the sequence (Q14671 828-1176 C1007G/Q1011K) above, with G180R, R181Y, K184I counted along it
# PUM1 PUF domain R4-VRT, sequence (Q14671 828-1176 N971V/H972R/Q975T): as the sequence (Q14671 828-1176 C1007G/Q1011K) above, with N144V, H145R, Q148T, G180C, K184Q counted along it
# PUM1 PUF domain R3-RAQ, sequence (Q14671 828-1176 C935R/R936A): as the sequence (Q14671 828-1176 C1007G/Q1011K) above, with C108R, R109A, G180C, K184Q counted along it
# PUM1 PUF domain R7-GND, sequence (Q14671 828-1176 S1079G/E1083D): as the sequence (Q14671 828-1176 C1007G/Q1011K) above, with G180C, K184Q, S252G, E256D counted along it
# PUM1 PUF domain R5-RGT, sequence (Q14671 828-1176 C1007R/R1008G/Q1011T): as the sequence (Q14671 828-1176 C1007G/Q1011K) above, with G180R, R181G, K184T counted along it
# PUM1 PUF domain R3-YYA, sequence (Q14671 828-1176 C935Y/R936Y/Q939A): as the sequence (Q14671 828-1176 C1007G/Q1011K) above, with C108Y, R109Y, Q112A, G180C, K184Q counted along it
# PUM1 PUF domain R3-YCD, sequence (Q14671 828-1176 C935Y/R936C/Q939D): as the sequence (Q14671 828-1176 C1007G/Q1011K) above, with C108Y, R109C, Q112D, G180C, K184Q counted along it
# PUM1 PUF domain R8-RYF, sequence (Q14671 828-1176 N1122R/Q1126F): as the sequence (Q14671 828-1176 C1007G/Q1011K) above, with G180C, K184Q, N295R, Q299F counted along it
# PUM1 PUF domain R3-VRV, sequence (Q14671 828-1176 C935V/Q939V): as the sequence (Q14671 828-1176 C1007G/Q1011K) above, with C108V, Q112V, G180C, K184Q counted along it
sequence,measurement,setting,value
GGCUAGAACUAGUGGAUCCCCCGGCGCCCGGCGGCUCGAGCCCGGGUAAGUGUACAUAGUCUGCAUGCCGCCGGGCGCCAUGCCUGCAGGUCGACUCUAGAAAACAUG,binding signal,PUM1 PUF domain R4-SQR,3.07 log2 enrichment (interaction score)
same,binding signal,PUM1 PUF domain R4-WGA,3.39 log2 enrichment (interaction score)
GGCUAGAACUAGUGGAUCCCCCGGCGCCCGGCGGCUCGAGCCCGGGUAAGUGUAAAUAGUCUGCAUGCCGCCGGGCGCCAUGCCUGCAGGUCGACUCUAGAAAACAUG,binding signal,PUM1 PUF domain R4-KGY,4.05 log2 enrichment (interaction score)
same,binding signal,PUM1 PUF domain R5-GRK,3.37 log2 enrichment (interaction score)
same,binding signal,PUM1 PUF domain R4-WGA,3.8 log2 enrichment (interaction score)
same,binding signal,PUM1 PUF domain R8-RFE,2.4 log2 enrichment (interaction score)
same,binding signal,PUM1 PUF domain R8-NWE,2.9 log2 enrichment (interaction score)
same,binding signal,PUM1 PUF domain R4-VRT,4.25 log2 enrichment (interaction score)
same,binding signal,PUM1 PUF domain R3-VRV,3.29 log2 enrichment (interaction score)
GGCUAGAACUAGUGGAUCCCCCGGCGCCCGGCGGCUCGAGCCCGGGUAAGUGUAAGUAGUCUGCAUGCCGCCGGGCGCCAUGCCUGCAGGUCGACUCUAGAAAACAUG,binding signal,PUM1 PUF domain R3-WAR,2.85 log2 enrichment (interaction score)
same,binding signal,PUM1 PUF domain R3-YCD,3.96 log2 enrichment (interaction score)
same,binding signal,PUM1 PUF domain R3-LSN,4.28 log2 enrichment (interaction score)
GGCUAGAACUAGUGGAUCCCCCGGCGCCCGGCGGCUCGAGCCCGGGUAAGUUUAAAUAGUCUGCAUGCCGCCGGGCGCCAUGCCUGCAGGUCGACUCUAGAAAACAUG,binding signal,PUM1 PUF domain R7-GND,3.28 log2 enrichment (interaction score)
same,binding signal,PUM1 PUF domain R7-RSL,3.53 log2 enrichment (interaction score)
GGCUAGAACUAGUGGAUCCCCCGGCGCCCGGCGGCUCGAGCCCGGGUAAGUGUAAAUGGUCUGCAUGCCGCCGGGCGCCAUGCCUGCAGGUCGACUCUAGAAAACAUG,binding signal,PUM1 PUF domain R1-SGE,5.2 log2 enrichment (interaction score)
GGCUAGAACUAGUGGAUCCCCCGGCGCCCGGCGGCUCGAGCCCGGGUAAGUGUAAAUCGUCUGCAUGCCGCCGGGCGCCAUGCCUGCAGGUCGACUCUAGAAAACAUG,binding signal,PUM1 PUF domain R1-KTE,4.3 log2 enrichment (interaction score)
same,binding signal,PUM1 PUF domain R1-SGE,1.55 log2 enrichment (interaction score)
GGCUAGAACUAGUGGAUCCCCCGGCGCCCGGCGGCUCGAGCCCGGGUAAGUGUUAAUAGUCUGCAUGCCGCCGGGCGCCAUGCCUGCAGGUCGACUCUAGAAAACAUG,binding signal,PUM1 PUF domain R5-GRK,4.85 log2 enrichment (interaction score)
GGCUAGAACUAGUGGAUCCCCCGGCGCCCGGCGGCUCGAGCCCGGGUAAGCGUAAAUAGUCUGCAUGCCGCCGGGCGCCAUGCCUGCAGGUCGACUCUAGAAAACAUG,binding signal,PUM1 PUF domain R8-RYF,4.88 log2 enrichment (interaction score)
same,binding signal,PUM1 PUF domain R8-RFE,3.87 log2 enrichment (interaction score)
same,binding signal,PUM1 PUF domain R8-NWE,1.64 log2 enrichment (interaction score)
GGCUAGAACUAGUGGAUCCCCCGGCGCCCGGCGGCUCGAGCCCGGGUAAGUGUCAAUAGUCUGCAUGCCGCCGGGCGCCAUGCCUGCAGGUCGACUCUAGAAAACAUG,binding signal,PUM1 PUF domain R5-RYI,3.71 log2 enrichment (interaction score)
same,binding signal,PUM1 PUF domain R5-GRK,2.77 log2 enrichment (interaction score)
same,binding signal,PUM1 PUF domain R5-RGT,5.24 log2 enrichment (interaction score)
GGCUAGAACUAGUGGAUCCCCCGGCGCCCGGCGGCUCGAGCCCGGGUAAGUGUAAAUUGUCUGCAUGCCGCCGGGCGCCAUGCCUGCAGGUCGACUCUAGAAAACAUG,binding signal,PUM1 PUF domain R1-SGE,3.87 log2 enrichment (interaction score)
GGCUAGAACUAGUGGAUCCCCCGGCGCCCGGCGGCUCGAGCCCGGGUAAGUGUGAAUAGUCUGCAUGCCGCCGGGCGCCAUGCCUGCAGGUCGACUCUAGAAAACAUG,binding signal,PUM1 PUF domain R5-GRK,1.55 log2 enrichment (interaction score)
GGCUAGAACUAGUGGAUCCCCCGGCGCCCGGCGGCUCGAGCCCGGGUAAGUCUAAAUAGUCUGCAUGCCGCCGGGCGCCAUGCCUGCAGGUCGACUCUAGAAAACAUG,binding signal,PUM1 PUF domain R7-RSL,2.11 log2 enrichment (interaction score)
GGCUAGAACUAGUGGAUCCCCCGGCGCCCGGCGGCUCGAGCCCGGGUAAGUGUAAUUAGUCUGCAUGCCGCCGGGCGCCAUGCCUGCAGGUCGACUCUAGAAAACAUG,binding signal,PUM1 PUF domain R3-YYA,3.25 log2 enrichment (interaction score)
same,binding signal,PUM1 PUF domain R3-RAQ,3.8 log2 enrichment (interaction score)
same,binding signal,PUM1 PUF domain R3-WAR,2.65 log2 enrichment (interaction score)
same,binding signal,PUM1 PUF domain R3-LSN,2.89 log2 enrichment (interaction score)
